The panel holds about 83,000 compounds, 20% with a hit somewhere; the sample as a whole holds those more often.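 Percent growth is the endpoint: 0 to 100 indicates growth inhibition (40 means 60% inhibition), 0 means no net growth, and negative values indicate cell death.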 A number with no mark means an inactive call. Activity calls are given as the source filed them. Rule for the calls: active = growth percent below 10; inactive = the rest.

For the test, the system named is MDA-MB-468 breast. Put plainly: NCI-60 one-dose screen, 48 h (100 = growth as untreated, 0 = no growth, -100 = all killed). As to conditions: 10 µM unless noted.
Take `Cc1c(C(=O)N[C@@H](Cc2ccccc2)C(=O)C(=O)NCc2ccc(F)cc2)[nH]c2ccccc2c1=O`: the growth is 94.5%.

For `CC(=O)/C(C)=N\OC(=O)Nc1ccccc1`, the growth is 114%.

As to `CCOC(=O)c1ccc(NC(C)=O)o1`, the growth was 89.3%.

Regarding `O=C(/C=C/C12c3ccccc3C(c3ccccc31)C1C(=O)NC(=O)C12)c1cccs1` (stereo unspecified), the growth was 45.8%.

Turning to `CC(C)(C)c1cnc(CSc2cnc(NC(=O)C3CCNCC3)s2)o1`, the growth is -43.7% (active).

Turning to `N#CC(C#N)N=Nc1ccc(Cl)cc1`, the growth was -17.6% (active).

As for `C=CC(=O)N[C@H](Cc1ccc(-c2cc(Cl)cc(Cl)c2)cc1)[C@H](O)[C@@H](O)C(=O)O`, the growth was 85.5%.

With `COC(=O)c1ccc(-n2cc(CCCOS(=O)(=O)c3ccc(F)cc3)nn2)cc1`, the growth is 108%.

On to `Cc1cccc2c1O/C(=C\c1ncc([N+](=O)[O-])n1C)C2=O`, for which the growth is -12.6% (active).

Consider `Nn1c(N/N=C/c2nc3ccccc3s2)n[nH]c1=S`, for which the growth is 109%.

For the compound `COC(=O)C(Cc1cn(C(C)=O)c2ccccc12)P(=O)(OC)OC` (stereo unspecified), the growth was 101%.

On to `COc1ccccc1CNCCN1C(=O)c2ccc3c4c(ccc(c24)C1=O)C(=O)N(CCNCc1ccccc1OC)C3=O`, for which the growth is -92.8% (active).

Regarding `CS(=O)CCCCCN=C=S` (stereo unspecified), the growth was -11.3% (active).

For the compound `O=C1c2cc3c(cc2-c2c1c1ccc(Cl)cc1c(=O)n2C[C@H](O)CO)OCO3`, the growth was -53.8% (active).

In the case of `CCOC(=O)C(=CCC(C)C)C(=O)OCC`, the growth was 98%.

Take `CCOC(=O)C1=C(C(=O)OCC)N(c2cc(OC)c(OC)c(OC)c2)C(N)=C(C#N)C1c1cc(=O)[nH]c2ccccc12` (stereo unspecified): the growth is 92%.

With `c1cnc2[nH]cc(-c3csc(-c4cn(CCCN5CCOCC5)c5ccccc45)n3)c2c1`, the growth is 26.2%.

In the case of `NC(=O)c1ncn2c(=O)n(CCF)nnc12`, the growth is 48.4%.

For the compound `CC(=O)[C@@]1(O)CC[C@H]2[C@@H]3CC[C@@H]4CC(=O)CC[C@]4(C)[C@H]3[C@@H](O)C[C@@]21C`, the growth was 94.6%.

In the case of `CCC1CCc2nc3sc(C(=O)Nc4cccc(C)c4)c(N)c3cc2C1` (stereo unspecified), the growth is 44.5%.

`COc1ccc(CCN(CC(=O)N(CC(N)=O)C2CCC[C@@H]2OCc2ccccc2)C(=O)CN(C(=O)CN(CCc2ccc(Cl)cc2)C(=O)CN(C(=O)CN(C)Cc2ccccc2F)[C@H](C)C2CCCCC2)[C@H](C)C2CCCCC2)cc1OC` (stereo partly specified): the growth is 14.7%.

On to `COc1ccc(Cn2cc3c(c2-c2ccccc2)CC(C)(C)c2cnoc2-3)cc1`, for which the growth is 3.53% (active).

For the compound `CN(C)c1nc(-c2ccco2)n2nc(-c3ccc(Cl)cc3)cc2n1`, the growth was 78.3%.

Turning to `c1ccc2c(c1)CN(CCCN1CCOCC1)C2`, the growth is 89.7%.

On to `NCCCNc1nc2ccccc2c2c(=O)c3cccc(Cl)c3sc12`, for which the growth is -80.2% (active).

Take `COc1ccc(C)c2sc(N(Cc3cccnc3)C(=O)c3ccc(C#N)cc3)nc12`: the growth is -13.4% (active).
